# Reference: PubChem BioAssay (EPA / NIEHS)
# Calls of active or inactive are those of the source. Rule for the calls: active = hit-call score of the fitted dose curve at least 0.9, where 1 is the maximum; inactive = score below 0.9.
# Assay: APR_HepG2_CellCycleArrest_24hr: Apredica 24-hour HepG2 Assay for Cell Cycle Arrest (AID 2282905);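 note: cell cycle arrest scored as ratio of 2N to 4N nuclear DNA content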
# Details: imaging, actives raise or lower the signal
# Experimental: APR_HepG2_24hr is a cell-based, multiplexed-readout assay that uses HepG2, a human liver cell line, with measurements taken at 24 hours after chemical dosing in a 384-well plate.APR_HepG2_CellCycleArrest_24hr is one of 10 assay component(s) measured or calculated from the APR_HepG2_24hr assay. It is designed to make measurements of cell phenotype, a form of morphology reporter, as detected with fluorescence intensity signals by HCS Fluorescent Imaging technology.Data from the assay component APR_HepG2_CellCycleArrest_24hr was analyzed into 1 assay endpoint. This assay endpoint, APR_HepG2_CellCycleArrest_24hr, was analyzed with bidirectional fitting relative to DMSO as the negative control and baseline of activity. Using a type of morphology reporter, measures of all nuclear dna for gain or loss-of-signal activity can be used to understand the signaling at the pathway-level as they relate to the gene . Furthermore, this assay endpoint can be referred to as a primary readout, because this assay has produced multiple assay endpoints where this one serves a signaling function. To generalize the intended target to other relatable targets, this assay endpoint is annotated to the cell cycle intended target family, where the subfamily is arrest.
# Cells were treated with dimethyl sulfoxide (DMSO) as a solvent control at a final concentration of 0.5% v/v or with compounds in DMSO with a resulting final DMSO concentration of 0.5% v/v. Compound treatment was done at concentrations of 0.39, 0.78, 1.56, 3.12, 6.24, 12.5, 25, 50, 100, and 200 uM in duplicate on each plate. Cells were treated with compounds for 1, 24, or 72 hr. Carbonyl […] m-chloro-phenylhydrazone (CCCP) and taxol were used as positive controls for mitochondrial function and cytoskeletal stability, respectively; DMSO served as the negative control for this experiment. Cells were fixed by the direct addition of 50 uL formaldehyde in Hank's Balanced Salt Solution (HBSS) to a final concentration of 3.7%. After incubation in the fixation medium for 30 min at room temperature (293-298 K), cells were rinsed twice with HBSS and treated with cell permeabilization buffer (16 uL of 0.5% Triton X-100) for 10 min at room temperature (293-298 K) before labeling. For mitochondrial membrane potential and mitochondrial measurements, pre-fixed cells were incubated with 50 uL of MitoTracker Red CMXRos (Invitrogen) at a concentration of 250 nM for 30 min before fixation. In the remaining cases, post-fixed cells were labeled by incubation with a multiplexed mixture of primary antibodies in HBSS for 60 min at room temperature (293-298 K) to detect immunoreactivity of c-Jun (1:500), phospho-histone H3 (1:100), phospho-histone H2A.x (1:200), p53 (1:400), alpha-tubulin (1:200) and Hoechst 33342 (2 ug/mL). Cells were labeled for multiplexed imaging on two separate plates: a) Hoechst 33342, MitoTracker Red, phospho-histone H3, and alpha-tubulin, and b) Hoechst 33342, phospho-histone H2A.x, and c-Jun. A final rinse with HBSS (50 uL) was performed before analysis. The primary and secondary antibodies for the proteins were phospho-histone H3 (rabbit anti-phospho-histone H3 and FITC-donkey anti-rabbit IgG), phospho-histone H2A.x (mouse anti-phospho-histone H2A.x and FITC-donkey anti-mouse IgG), c-Jun (rabbit anti-phospho-c-Jun and Cy3-donkey anti-rabbit IgG), p53 (sheep anti-p53 and Cy5-donkey anti-sheep IgG), alpha-tubulin (mouse anti-alpha-tubulin and Cy5-donkey anti-mouse IgG). These antibodies are available as the CellCiphr HepG2 assay kit (Millipore).Digital images of each well were captured using a Cellomics ArrayScan VTI (Thermo Scientific Cellomics) (0.8 NA objective, 0.63x optical coupler, and XF-93 filter set) at 20x magnification. The images were acquired using the autofocus feature of the ArrayScan instrument, which entails the following steps. First, the camera focuses on channel 1 (Hoechst 33342), where nuclei are identified. Second, a Z offset of 1 um is used for capturing mitochondria (MitoTracker Red). […]
SMILES,outcome,AC50
CC1=C(/C=C/C(C)=C/C=C/C(C)=C/C(=O)O)C(C)(C)CCC1,inactive,
CC(=O)NC1(c2cccc(F)c2)CCN(CC[C@@]2(c3ccc(Cl)c(Cl)c3)CN(c3ccccc3)C(=O)CO2)CC1,,26.3 µM (active)
CC(C)(C)CC(C)(C)c1ccc(O)c(-n2nc3ccccc3n2)c1,,36.9 µM (active)
c1ccc2cc3c(ccc4ccccc43)cc2c1,,67.6 µM (active)
CCCOC(=O)c1ccc(O)cc1,inactive,
CCc1nn(C2CCCCC2)c2cc(C3(C#N)CCC(C(=O)O)CC3)ccc12 (stereo not given),inactive,
NC(=O)N1C(=O)C(C(=O)c2cc(Cl)cs2)c2cc(F)c(Cl)cc21 (stereo not given),inactive,
C[C@@H]1C[C@H]2[C@@H]3CCC4=CC(=O)C=C[C@]4(C)[C@@]3(F)[C@@H](O)C[C@]2(C)[C@@]1(O)C(=O)COP(=O)(O)O,inactive,
Oc1cc2ccccc2c2ccccc12,,37.1 µM (active)
O=c1c(-c2ccc(O)cc2)coc2cc(O)ccc12,inactive,
CCN(CC)CCNc1ccc(CNC=O)c2sc3ccc(OC)cc3c(=O)c12,,5.68 µM (active)
CC(C)(C)c1cc(C(C)(C)C)c(O)c(C(C)(C)C)c1,inactive,
CCCCC(CC)COC(=O)CCCCC(=O)OCc1ccccc1 (stereo not given),inactive,
OC1CCC(C2CCCCC2)CC1 (stereo not given),inactive,
CCCCOCCO,inactive,
C=C(C)C(=O)OCCC(F)(F)C(F)(F)C(F)(F)C(F)(F)C(F)(F)C(F)(F)F,inactive,
c1ccc2c(c1)Cc1ccccc1-2,inactive,
Nc1cccc2c(N)cccc12,inactive,
CC(C)(C)c1cccc(C(C)(C)C)c1O,inactive,
CC(C)CCCCCCOC(=O)CCCCC(=O)OCCCCCCC(C)C,inactive,

SMILES,outcome,AC50
CCCCCCCCC(=O)O,inactive,
CC(C)(C)c1ccc(O)c(C(C)(C)C)c1,inactive,
O=C(OCCOCCOC(=O)c1ccccc1)c1ccccc1,inactive,
OCCC(F)(F)C(F)(F)C(F)(F)C(F)(F)C(F)(F)C(F)(F)F,inactive,
N#C[C@@H]1CC(F)(F)CN1C(=O)CNC1CC2CCC(C1)N2c1ncccn1 (stereo not given in full),inactive,
NC(=O)N(O)[C@@H]1C=C[C@H](Oc2cccc(Oc3ccc(F)cc3)c2)C1,inactive,
COCC(C)OCC(C)O (stereo not given),inactive,
C#C[C@]1(O)CC[C@H]2[C@@H]3CCC4=CC(=O)CC[C@@H]4[C@H]3CC[C@@]21C,inactive,
O=C(O)Cc1cc(I)c(Oc2cc(I)c(O)c(I)c2)c(I)c1,,109 µM (active)
O=C(O)c1ccccc1C(c1ccc(O)cc1)c1ccc(O)cc1,inactive,
CC[C@H](c1ccc(O)cc1)[C@@H](CC)c1ccc(O)cc1,inactive,
ClC1=C(Cl)C(Cl)(Cl)C(Cl)=C1Cl,inactive,
COC(=O)CCCCC(=O)OC,inactive,
CCCCCCCCCCCCc1ccccc1S(=O)(=O)O,inactive,
CN1CCN(c2ccccc2/C=C2\SCCN(c3ccc(Cl)c(Cl)c3)C2=O)CC1,inactive,
CC#C[C@]1(O)CC[C@H]2[C@@H]3CCC4=CC(=O)CCC4=C3[C@@H](c3ccc(N(C)C)cc3)C[C@@]21C,inactive,
CCc1ccc(CCOc2ccc(CC3SC(=O)NC3=O)cc2)nc1 (stereo not given),,30.6 µM (active)
Cc1oc(-c2ccccc2)nc1CCOc1ccc(C[C@H](Nc2ccccc2C(=O)c2ccccc2)C(=O)O)cc1,inactive,
CCC(C)(C)C1CCC(O)CC1 (stereo not given),inactive,
CCCCCCCCOC(=O)CCCCCCCCC(=O)OCCCCCCCC,inactive,
